The target in this assay is Mas-related G-protein coupled receptor member X1 (Homo sapiens) (UniProt Q96LB2). Description: MrgX1 receptor agonists, duplicate retest, confirmation, HEK293 cells, Fluo-4 calcium flux (AID 602412). Particulars: MrgX1-HEK293, Fluo-4 calcium fluorescence, FDSS; at 10 µM; hits give high values.

SMILES strings stand for the structures. The list shows a part of the results. The source made the active and inactive calls.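 How the source made its calls: active means calcium signal rise, corrected for plate position, at least 3 library SD high, with starting brightness within 5 such deviations; inactive means the rest.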

Sequence of Mas-related G-protein coupled receptor member X1 (Homo sapiens) (Q96LB2 whole entry, looked up): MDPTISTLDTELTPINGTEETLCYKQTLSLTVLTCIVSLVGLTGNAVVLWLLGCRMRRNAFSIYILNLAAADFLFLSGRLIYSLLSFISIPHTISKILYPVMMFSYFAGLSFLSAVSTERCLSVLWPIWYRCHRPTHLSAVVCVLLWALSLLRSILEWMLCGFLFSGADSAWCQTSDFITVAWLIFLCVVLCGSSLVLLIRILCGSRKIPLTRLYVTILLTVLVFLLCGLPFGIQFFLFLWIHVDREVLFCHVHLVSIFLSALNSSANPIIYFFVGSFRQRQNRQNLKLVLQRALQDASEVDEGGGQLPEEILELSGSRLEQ

With `CCCCC(=O)N/N=C/c1c(O)n(CC)c(=S)n(CC)c1=O`, the activation was 372% (active).

Values taken from PubChem BioAssay AID602412 (Johns Hopkins Ion Channel Center, 2012).
